We go through twelve molecules from PubChem BioAssay.

The structures appear in SMILES notation.

This test concerns PRMT1 (protein arginine N-methyltransferase 1). Description: PRMT1 binders on small-molecule microarrays, primary screen, biochemical, small-molecule microarray, 635 nm fluorescence (AID 1088).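 Also: binding of Prmt1 protein to compounds spotted on small-molecule microarray slides.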 The note with it: small-molecule microarray binding, higher = more signal.
Regarding `CCOC(=O)C1=CCC(c2cccn2C(=O)OC(C)(C)C)N(S(=O)(=O)c2ccc(C)cc2)C1` (configuration not stated), the composite z-score is 1.48. The value for `CC[C@@H]1C=C(C(=O)O)[C@H](c2cccc(Cl)c2)N1S(=O)(=O)c1ccc(C)cc1` was 0.877; that for `O=C1O[C@H](c2ccccc2)[C@H](c2ccccc2)N2[C@H]1[C@@H](C(=O)O)[C@]1(C(=O)Nc3ccccc31)[C@H]2c1ccc(OCCO)cc1` was 1.53; that for `COc1ccc(NN2C(C(O)c3ccc(F)cc3)C=CC3C(=O)N(C4CCCCC4)C(=O)C32)cc1` (configuration not stated) was 1.56. The value for `C=CCNC(=O)[C@@H]1[C@H]2C(=O)O[C@H](c3ccccc3)[C@H](c3ccccc3)N2[C@H](c2ccc(OCCO)cc2)[C@@]12C(=O)Nc1ccc(C#CCNC(N)=O)cc12` was 0.872; that for `CCCCN1CC=CC23O[C@@H]4C=CCCOC(=O)C4[C@H]2C(=O)N(CCO)[C@@H]3C1=O` (some centres not stated) was -0.0141. The value for `CN1C(=O)C2C=CC(C(O)c3ccc([N+](=O)[O-])cc3)N(Nc3ccccc3)C2C1=O` (configuration not stated) was 1.38; that for `CC(C)[Si]1(C(C)C)OCc2cc(-c3ccc(-c4ccc(Cl)c(Cl)c4)o3)nc(-c3ccc(Oc4ccccc4)cc3)c21` was -1.67. Regarding `C=C1C(=O)C=C2CN(C(=O)c3ccccc3)[C@@](Cc3ccc(F)cc3)(C(=O)OC)[C@@H]12`, the composite z-score amounted to 0.356. The value for `CN(C)C(=O)[C@]1(CCS(=O)(=O)c2ccccc2)N=C(c2ccc(OCCCO)cc2)O[C@@H]1c1ccccc1CN=[N+]=[N-]` was 1.55. To `CN1C2C=C(c3ccc(CO)cc3)C(C3C(=O)N(C(N)=O)C(=O)C32)C1C1CC1` (configuration not stated) belongs 0.132; to `CCCNC(=O)[C@@]1(Sc2ccc(C)cc2)CC(=O)N(Cc2cc(C(F)(F)F)cc(C(F)(F)F)c2)[C@@H]1c1ccc(CO)cc1`, 0.805.
